The source of these data is ChEMBL document CHEMBL4513216, “Probing the Open Global Health Chemical Diversity Library for Multistage-Active Starting Points for Next-Generation Antimalarials” (ACS Infect Dis, 2020).

In all, about 69,000 compounds went through this assay and about 8,600 (12%) showed an effect of 50% or more. The full list was thinned out, with strong results kept by preference.

This assay relates to Plasmodium berghei. Description: Screen against P. berghei liver stage (PbLuc), transformed with Luciferase, at 10uM. The class given is functional, HepG2. Particulars: tested at 10 uM.
Take `COc1ccnc(CNc2nc(C)nc(C)c2C)c1`: the INHIBITION is on record as -27.6%.
Regarding `CC(C)Cn1cnc2ccc(NC(=O)CCCn3cccn3)cc2c1=O`, the INHIBITION turned out to be 13.2%.
As to `Cc1nnc(N2C[C@H](OCc3cccnc3)[C@H]3OCCC[C@H]32)s1`, the INHIBITION was 47.9%.
With `Cc1nc(CN2CCCC(c3cc(C(N)=O)[nH]n3)C2)oc1C` (centres undefined), the INHIBITION is listed as -0.113%.
With `CC(C)(C)c1ncc(CNc2ccccc2Cn2cncn2)s1`, the INHIBITION was 60.6%.
As for `Cc1nn(C)c(C)c1C1CCCN1Cc1cn2ccsc2n1` (centres undefined), the INHIBITION was determined as 74%.
As for `Cc1csc([C@@H]2C[C@@H]3CCN(Cc4cc(C)on4)C[C@H]3O2)n1`, the INHIBITION is 26.7%.
In the case of `CCc1nnc(CN2CCC(C3CCCCCN3C(C)=O)CC2)o1` (centres undefined), the INHIBITION stood at 40.6%.
Turning to `Cc1ccc(C(=O)N2CC[C@H]3[C@H]2CCN3CC2CCOCC2)cn1`, the INHIBITION was 57.9%.
In the case of `O=C(C1CCCC1)N1CCn2c(nnc2C2CCCNC2)C1` (centres undefined), the INHIBITION is recorded as -1.45%.
As to `CCN(C)S(=O)(=O)N1C[C@H]2CC[C@@H](C1)N(Cc1cscn1)C2=O`, the INHIBITION was -23.7%.
For the compound `CCN(CC)CCCNCc1cc2cccc(C)c2[nH]c1=O`, the INHIBITION worked out at -36.4%.
In the case of `O=C(c1sccc1-n1cnnn1)N1CCC2(CCCCC2)CC1`, the INHIBITION was 28.1%.
As for `O=C(CCc1ccccc1)NC1CCC2(CCC(=O)N2)CC1` (centres undefined), the INHIBITION came out at 2.58%.
On to `CNc1nc(CNC(=O)Nc2ccccc2C(F)(F)F)cs1`, for which the INHIBITION came out at 19.4%.
As to `Cc1ccc(CN2CCCC3(COCCN(Cc4c[nH]nn4)C3)C2)s1` (centres undefined), the INHIBITION came out at 65.6%.
Turning to `COc1ccnc(N2CCC3(CCCN(C(C)C)C3=O)C2)n1` (centres undefined), the INHIBITION is 48.8%.
To `CCOc1ccc(CN(C)C(=O)NC(C)c2nncn2C)cc1` (centres undefined) belongs -6.75%.
As for `CCOCCOC(C)C(=O)NCc1cn2cc(Cl)ccc2n1` (centres undefined), the figure is 53.4%.
As to `Cc1ncsc1CN1C[C@@H]2COC[C@]2(CNC(=O)c2ccco2)C1`, the INHIBITION was 14.8%.
Regarding `O=C(Nc1ccccc1)C1CN(CC2CC2)CC12CCOCC2` (centres undefined), the INHIBITION is 4.2%.
To `CCC(CN1CCCCC1)NC(=O)C1(c2ccc(F)cc2)CC1` (centres undefined) belongs 48.2%; to `C[C@H](NC(=O)Cc1csc(-c2cccc(Cl)c2)n1)C(=O)O`, 35%; to `COc1cccc2c1OCC(NCCc1cnn(-c3ccccc3)c1)C2` (centres undefined), 77.6%.
With `Cc1cccc(CN2CCO[C@@H]3CC(COc4ccccn4)C[C@H]32)n1` (some centres undefined), the INHIBITION was 35.5%.
On to `CC(=O)N1CCC(c2ncc3c(n2)CCN(C(=O)c2ccccc2)C3)C1` (centres undefined), for which the INHIBITION is reported as 1.5%.
Regarding `Cc1nc2c(c(N[C@H](C(N)=O)C(C)C)n1)Cc1ccccc1OC2`, the INHIBITION was -19.8%.
On to `CN1CCN(c2nsc(-c3ccccc3)c2C#N)CC1`, for which the INHIBITION turned out to be 33.3%.
As to `O=S(=O)(C1CC1)N1CCC2(CCCN(c3ncccn3)C2)C1` (centres undefined), the INHIBITION is 19.6%.
In the case of `CC(C)(C)n1nc(C2CC2)cc1C(=O)NC1CCN(CC(N)=O)CC1`, the INHIBITION worked out at 56%.
As for `c1cnc2ccc(C[C@@H]3CC[C@H](CN4CCCOCC4)O3)cc2c1`, the INHIBITION is reported as 23.5%.
Consider `CCCOc1ccc2c(c1)OCC(CNC1CCc3ncnn3C1)=C2` (centres undefined), for which the INHIBITION worked out at 42.1%.
To `Cc1nc(C)c(C)c(N2CCC(NCCOc3ccccc3)CC2)n1` belongs 77.8%.
With `Cc1nnc(NC(=O)CN2CCc3nn(C(C)C)c(=O)cc3C2)s1`, the INHIBITION is on record as -18%.
For `c1cncc(COCc2nnc3n2CCN(Cc2ccoc2)C3)c1`, the INHIBITION came to 35.1%.
As for `Cc1occc1C(=O)N1C[C@@H]2OCCN(CCN3CCCC3)[C@@H]2C1`, the figure is 66%; as for `O=c1[nH]cccc1-c1nccc(C2(c3ccccc3Cl)CCNCC2)n1`, 33%.
For `CCOCCNC(=O)[C@@H]1CCCN1c1nccc(Nc2ccccc2)n1`, the INHIBITION is 6.55%.
On to `O=C(NC1CCCN(c2ccccc2Cl)C1)c1ccc(=O)[nH]n1` (centres undefined), for which the INHIBITION is on record as 28.7%.
For `COc1cccc(C(=O)NCCCN2CCc3ccccc3C2)c1OC`, the INHIBITION is on record as 25.3%.
Consider `O=C(COCC(=O)N(c1ccccc1)c1ccccc1)N1CCCC1`, for which the INHIBITION was -7.27%.
For the compound `O=C(c1cscn1)N1CCc2ncnc(-c3ccncc3)c2CC1`, the INHIBITION is reported as -7.24%.
Turning to `COCC1CN(S(C)(=O)=O)Cc2ncn(CC3CC3)c21` (centres undefined), the INHIBITION was -3.1%.
As to `CC(C)c1nnc2n1CCN(CC(=O)N1CCc3ccccc3C1)C2`, the INHIBITION is listed as 46.5%.
Regarding `Cc1cc(C(N)=O)ccc1NC(=O)c1nc(N2CCCC2)ncc1Cl`, the INHIBITION is 20.1%.
As to `Cc1ccc(CN2CC[C@H]3[C@H]2CCN3S(C)(=O)=O)s1`, the INHIBITION was 58.7%.
As to `CC(C)(C)n1ncc2c(=O)n(CC(=O)NCCc3ccccc3)cnc21`, the INHIBITION was -25.4%.
As for `COC[C@@H]1CCC[C@@]12CN(Cc1ccc(C)s1)CCO2`, the figure is 14.1%; as for `Cc1nc2ccccn2c1CC(=O)N[C@@H]1CCC[C@@H](N2CCCC2)[C@@H]1O`, -29.8%; as for `CNCC(=O)Nc1cccc(-c2cnc(NCCS(C)(=O)=O)nc2)c1`, 45.6%.
`Cc1cc2c(c(-c3c[nH]c(C)n3)c1)OC(CN)C2` (centres undefined): the INHIBITION was 11.6%.
On to `Cc1ccc(S(=O)(=O)N2CCN(C)c3ccncc32)cc1F`, for which the INHIBITION came to 41%.
As for `O=S(=O)(c1ccccc1)N1C[C@@H]2COC[C@]2(COCC2CC2)C1`, the INHIBITION is listed as 44.2%.
As for `CC(Nc1cccc2c1OCCO2)C(=O)Nc1cccc(C#N)c1` (centres undefined), the figure is 8.12%; as for `Cc1nc2c(cc1C(=O)O)CCN(Cc1ccsc1)CC2`, 20.4%; as for `O=C(CCc1nc(C2CC2)no1)c1ccccc1`, -12.2%.
Consider `O=C(c1cc2c(s1)CCCC2)N1CCc2nc(C3CCCN3)ncc2C1` (centres undefined), for which the INHIBITION came out at 49.6%.
Turning to `Cn1nc(C(=O)N2CCOCC2)cc1C(=O)Nc1ncc(Cl)cc1Cl`, the INHIBITION was -0.71%.
As for `CS(=O)(=O)N1CCc2[nH]nc(Cc3cccs3)c2C1`, the figure is 0.472%; as for `CC(C)c1csc(C2CCCN(C(=O)c3ccc(=O)n(C)n3)C2)n1` (centres undefined), -7.48%; as for `COc1ccc(NCc2nc(=O)n(CCC(C)C)[nH]2)cc1`, -27.6%.
As for `O=C(c1ccncc1F)N1CC[C@@H]2OC(COCC3CC3)CC[C@@H]21` (some centres undefined), the INHIBITION stood at 14.5%.
To `COc1cc(CN2CCC(NC(=O)c3cccn3C)C2)cc(OC)c1` (centres undefined) belongs 44.9%.
For the compound `Cc1cccc(N2CCN(C(=O)CCc3c(C)noc3Cl)CC2)c1`, the INHIBITION was 45.7%.
On to `CN1C(=O)CCC12CCN(c1ccc(C#N)cn1)CC2`, for which the INHIBITION was 38.5%.
For the compound `Cn1c(N)nnc1SCc1c(F)cccc1Br`, the INHIBITION is listed as 55.4%.
With `COCCCC(=O)Nc1cccnc1N1CCCCC1`, the INHIBITION is 35.1%.
As for `CCn1ncc2c1CCCC2NCc1cccc2c1OCCCO2` (centres undefined), the INHIBITION was found to be 40%.
As for `c1ncn(CC2CCCN(Cc3nnc(C4CC4)o3)C2)n1` (centres undefined), the INHIBITION is reported as -0.74%.
